Here are results for two compounds from PubChem BioAssay AID1671187 (National Center for Advancing Translational Sciences (NCATS), 2021).

This is one part of the list. Records with an inconclusive call do not appear. Activity calls are given as the source filed them. Calls come from the whole dose curve; as a rule, active = well fitted inhibition curve with a large enough effect; inconclusive = small, poorly fitted or top-dose-only effect; inactive = flat fitted curve, though single readings scatter.

Sequence of Alanine aminotransferase 2 (Homo sapiens) (Q8TD30 whole entry, looked up): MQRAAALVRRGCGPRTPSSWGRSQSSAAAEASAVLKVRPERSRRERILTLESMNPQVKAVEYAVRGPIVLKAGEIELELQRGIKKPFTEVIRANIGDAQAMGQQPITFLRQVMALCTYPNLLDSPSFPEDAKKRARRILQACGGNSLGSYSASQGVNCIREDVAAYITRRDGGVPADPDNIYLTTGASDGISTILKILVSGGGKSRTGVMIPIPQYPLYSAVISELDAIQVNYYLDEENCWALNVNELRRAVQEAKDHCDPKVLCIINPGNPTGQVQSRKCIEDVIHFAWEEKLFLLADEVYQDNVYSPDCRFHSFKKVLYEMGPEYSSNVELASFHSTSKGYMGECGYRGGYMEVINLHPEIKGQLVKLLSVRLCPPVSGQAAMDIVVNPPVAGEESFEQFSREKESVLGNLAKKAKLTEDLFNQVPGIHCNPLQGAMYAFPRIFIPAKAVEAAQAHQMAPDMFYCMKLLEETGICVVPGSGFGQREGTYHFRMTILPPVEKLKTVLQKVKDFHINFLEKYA

The target of this assay is Alanine aminotransferase 2 (Homo sapiens) (UniProt Q8TD30). As to the kind of experiment: Confirmatory qHTS assay for inhibitors of Glutamate pyruvate transaminase 2 (GPT2). Particulars: GPT2 enzyme, coupled Amplex Red pyruvate fluorescence. The procedure:
Assay Provider: Zhenghe John Wang Ph.D. Case Western Reserve University, Cleveland OH Glutamate pyruvate transaminase 2 (GPT2) catalyzes the reversible transamination of glutamate and pyruvate to provide a-ketoglutarate and alanine. We have optimized an assay for GPT2 enzymatic activity that couples pyruvate formation to detection of fluorescence using an established pyruvate oxidase/horseradish peroxidase / Amplex Red system. Screening conditions were 250uM a-KG, 2mM L-alanine, and 0.006 ng/uL GPT2 in 4 uL of solution; 2 uL of Amplex reaction mix (outlined below) were added so that final concentrations of Amplex reagents in 6 uL were 0.2mM ThPP, 0.2U/mL PO, 1 U/mL HRP, and 15 uM Amplex.
NOTE: The volume of GPT2 in the system depended on the activity of it. The activity could be different in every batch. Batch testing the GPT2 activity was done prior to the assay. Full plate assay with automation as the following protocol: 1. Dispense 2ul of GPT2 enzyme (0.012 ng/ul) into columns 3-48, 2ul of GPT2 buffer (ddH2O with 110mM KCl, 10mM NaCl, 2mM MgCl2, 20mM HEPEs, 0.01% tween-20, 0.1% BSA, 5mM DTT ) into columns 1-2 as a positive control. 2. […] Read at Tecan: Excitation filter 560(10) nm, Emission filter 590 (10) nm Reagents preparation: 1. […]
For the compound `CN1CCOc2c(C(=O)NCCN3CCNC3=O)cc(Nc3cccnc3)cc21`, the Potency was 4.98 µM (active).
Under `CNC(=O)c1ccccc1Nc1nc(Nc2ccc(N3CCOCC3)cc2OC)ncc1Cl` stands 1.72 µM (active).
